Experimental data reported in PubChem BioAssay (NCI).
This is part of a sample that, as a whole, favours compounds with a hit. Of some 83,000 tested, about 20% had one in any assay.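 Each cell line was grown in a 96-well plate and treated with one concentration of compound for 48 hours. Values below 10 were considered active.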 Values without a mark were called inactive. The source made the active and inactive calls.

Tests used:
Test in all cases: NCI-60 one-dose screen, 48 h (100 = growth as untreated, 0 = no growth, -100 = all killed)
Conditions in all cases: 10 µM unless noted
DU-145 prostate = tested on: DU-145 prostate
K-562 leukemia = tested on: K-562 leukemia
MALME-3M melanoma = tested on: MALME-3M melanoma
MDA-MB-231 breast = tested on: MDA-MB-231 breast
RXF 393 renal = tested on: RXF 393 renal
SF-268 CNS = tested on: SF-268 CNS
SF-295 CNS = tested on: SF-295 CNS
SF-539 CNS = tested on: SF-539 CNS
UACC-257 melanoma = tested on: UACC-257 melanoma
M14 melanoma = tested on: M14 melanoma
HT29 colon = tested on: HT29 colon
SNB-75 CNS = tested on: SNB-75 CNS
SNB-19 CNS = tested on: SNB-19 CNS
U251 CNS = tested on: U251 CNS
PC-3 prostate = tested on: PC-3 prostate
SK-MEL-5 melanoma = tested on: SK-MEL-5 melanoma
UACC-62 melanoma = tested on: UACC-62 melanoma
LOX IMVI melanoma = tested on: LOX IMVI melanoma
SK-MEL-28 melanoma = tested on: SK-MEL-28 melanoma

| Compound | growth (DU-145 prostate) | growth (K-562 leukemia) | growth (MALME-3M melanoma) | growth (MDA-MB-231 breast) | growth (RXF 393 renal) | growth (SF-268 CNS) | growth (SF-295 CNS) | growth (SF-539 CNS) | growth (UACC-257 melanoma) | growth (M14 melanoma) | growth (HT29 colon) | growth (SNB-75 CNS) | growth (SNB-19 CNS) | growth (U251 CNS) | growth (PC-3 prostate) | growth (SK-MEL-5 melanoma) | growth (UACC-62 melanoma) | growth (LOX IMVI melanoma) | growth (SK-MEL-28 melanoma) |
| --- | --- | --- | --- | --- | --- | --- | --- | --- | --- | --- | --- | --- | --- | --- | --- | --- | --- | --- | --- |
| Cc1nnc(-c2ccc3c(c2)nc(/C=C/c2ccccc2)n3C2CCCCC2)o1 | 91.5% | 45.9% | 95% | 87.3% | 84.6% | 86.5% | 76.1% | 110% | 77.4% | 73.7% | 37.3% | 103% | 102% | 79.8% | 63.5% | 70.8% | 61.8% | 44.3% | 72.4% |
| COc1ccc(/C=C/C(c2cc(OC)c(OC)c(OC)c2)n2ccnc2)cc1O (configuration not stated) | 37.8% | 13.6% | 57.7% | 53% | 33.1% | 56.1% | 16.6% | 23.1% | 34.2% | 18.6% | 71% | 20% | 47.3% | 27.1% | 25.3% | 17% | 36.4% | 46.1% | 58.9% |
| CCOC(=O)c1c(C)c2c(n1Cc1ccccc1)CSCC2=O | 30.8% [100 µM] | 18.6% [100 µM] | -16.3% [100 µM] (active) | -2.2% [100 µM] (active) | 17.1% [100 µM] | 21.4% [100 µM] | 3.06% [100 µM] (active) | -23.7% [100 µM] (active) | 21.9% [100 µM] | -16% [100 µM] (active) | 7.91% [100 µM] (active) | -13.9% [100 µM] (active) | 13.8% [100 µM] | 17.5% [100 µM] | 7.17% [100 µM] (active) | -86.5% [100 µM] (active) | -35.4% [100 µM] (active) | -24.4% [100 µM] (active) | 27.8% [100 µM] |
| Clc1c(Cl)[n+](Cc2ccc3ccccc3c2)cn1Cc1ccc2ccccc2c1 | 32.6% | -3.01% (active) | -14.1% (active) | 7.04% (active) | -7.52% (active) | 20.8% | 45.6% | 58.6% | -37.7% (active) | -31.9% (active) | -69.4% (active) | 10.3% | 26.8% |  | 3.79% (active) | -79.7% (active) | -42.8% (active) | -21.4% (active) | 16.1% |
| C=C(C)[C@@H]1CCC[C@]2(C(=O)N3CCN(C)CC3)CC[C@]3(C)[C@@H](CC[C@@H]4[C@@]5(C)CC/C(=N\NC(=O)c6ccncc6)C(C)(C)[C@@H]5CC[C@]43C)[C@@H]12 | 100% | 17.6% | 74.1% | 66.8% | 99.7% | 84.2% | 104% | 104% | 103% | 74.3% | 98.8% | 77.7% | 83.5% |  | 87% | 92.9% | 87.4% | 89.3% | 95.5% |
| C#CCOc1cccc(-c2ncnc3cc(NC(=O)C=C)ccc23)c1 | 15.6% | 24.2% | 60.5% | 15.8% | 30.8% | 49.6% | 43.2% | 8.33% (active) | 62.5% | 45.6% | 10.8% | 10.6% | 50.6% | 51.4% | 37.2% | 68.5% | 34.6% | 34.1% |  |
| S=c1nc2oc(-c3ccccc3)c(-c3ccccc3)c2c(/N=C\c2ccco2)[nH]1 | 100% | 89.3% | 99.3% | 98.5% | 99.3% | 90.2% | 94.3% | 95.8% | 105% | 103% | 98.3% | 74.2% | 95.2% | 91.4% | 85.8% | 94.6% | 90.9% | 92.9% | 109% |
| COC(=O)CCC/C=C\C[C@H]1C=CC(=O)/C1=C/C[C@@H](O)C/C=C\CC(F)(F)F | 24.9% | 6.69% (active) | 10.2% | 8.26% (active) | -5.41% (active) | 17.6% | -1.18% (active) | 17.8% | -15.6% (active) | -16.8% (active) | -42.6% (active) | 68.3% | 33.7% |  | -16.2% (active) | -89.7% (active) | -37.2% (active) | -82.7% (active) | -25.5% (active) |
| COc1ccc(-c2n[nH]c(=O)c3nc(NC(=S)Nc4ccc(Oc5ccccc5)cc4)sc23)cc1 | 102% | 89.3% | 110% | 84% | 104% | 102% | 102% | 105% | 79.7% | 88.9% | 87.6% | 80.8% | 101% | 83.3% | 83.8% | 99.9% | 95.2% | 104% | 104% |
| O=C(CCCCCNC(=O)c1cc(=O)c(O)co1)Nc1ccccc1 | 103% | 95.2% | 102% | 101% | 109% | 91.8% | 97.4% | 101% | 93.8% | 96.3% | 106% | 82.7% | 101% | 89.9% | 99.7% | 101% | 97.9% | 92.7% |  |
| COc1ccc(/C=C2\CN(C(=O)C(Cl)Cl)C/C(=C\c3ccc(OC)cc3)C2=O)cc1 | -11.2% (active) | 2.32% (active) | -33.9% (active) | 3.8% (active) | -68.2% (active) | 23.6% | -25.1% (active) | -40% (active) | 22.8% | -39% (active) | 5.9% (active) | 21% | -10.9% (active) | -68.2% (active) | -8.13% (active) | -41% (active) | -66% (active) | -77.8% (active) | -12.5% (active) |
| C[C@@H]1O[C@@H](O[C@@H]2C[C@H](c3ccc4c(c3O)C(=O)C3=C(C4=O)[C@@]4(O)C(=O)C[C@](C)(O)C[C@@]4(O)C=C3)O[C@H](C)[C@H]2O)CC[C@@H]1O[C@H]1C[C@@H](O)[C@H](O)[C@@H](C)O1 | 110% | 94.4% | 65.4% | 105% | 113% | 87% | 102% | 100% | 98.4% | 110% | 108% | 90.7% | 100% | 98.7% | 96% |  | 97.8% | 94.6% | 116% |
| CC/C=C\CCC/C=C1/C(=O)C=C[C@@H]1C/C=C\CCCC(=O)OC | 60.4% | 0.856% (active) | 34.1% | 15.3% | 96.4% | 31% | 74.2% | 95.4% | 69.7% | 1.66% (active) | -1.77% (active) | 82.7% | 50.2% | 19.7% | 32.8% | -32% (active) | -14.2% (active) | -70.8% (active) | 61.3% |
| O=c1c2c3c(sc2n2c(-c4cc(-c5ccccc5)no4)nnc2n1Cc1ccccc1)CCCC3 | 88.5% | 64.9% | 122% | 80.5% | 77.8% | 93.5% | 83.4% | 114% | 110% | 111% | 108% | 76.2% | 55.7% |  | 71.8% | 105% | 80.7% | 81% | 127% |
| O=C(Nc1ccccc1N1CCCC1=O)c1oc2ccc(F)cc2c1-c1cnn(-c2ccccc2)c1 | 68.8% [50 µM] | 42.9% [50 µM] | 28.8% [50 µM] | 21.7% [50 µM] | 25.8% [50 µM] | 40.1% [50 µM] | 43.5% [50 µM] | 30.8% [50 µM] | 69.9% [50 µM] | 77.7% [50 µM] | 62.2% [50 µM] | 14.8% [50 µM] | 54.5% [50 µM] | 62.8% [50 µM] | 39.7% [50 µM] | 10.6% [50 µM] | 46.1% [50 µM] | 42.2% [50 µM] | 72% [50 µM] |
| O=C1/C=C/[C@@H](O)[C@@H]2C[C@@H](O)C[C@H]2/C=C/CCC[C@H](CCO)O1 | 16.6% | 17.7% | -11.4% (active) | -83.1% (active) | -7.43% (active) | 12.4% | 12.1% | 31.7% | 27% | 12.3% | -2.5% (active) | 33.1% | 31.4% | 20.7% | 19.6% | -94.6% (active) | 25.3% | -61.4% (active) | -3.47% (active) |
